Here are results for twelve molecules from PubChem BioAssay.

Assay [1] concerns the target Peroxisome proliferator-activated receptor gamma (Homo sapiens) (UniProt P37231). As to the kind of experiment: retested PPARg-SRC-2 recruitment enhancers – biochemical, HTS, confirmation (AID 1297; in the data active = activation above about 22%;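 note: 0% = vehicle alone and 100% = reference agonist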). The following applies: biochemical SRC-2 recruitment by PPARgamma; at 8 µM; stronger effect = higher value.
Assay [2] shares this target. As to the kind of experiment: retest of SRC-1 recruitment enhancers for PPARgamma – biochemical, confirmation (AID 1300; in the data active = activation above about 20%;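 note: 0% = vehicle wells and 100% = reference agonist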). The following applies: PPARgamma–SRC-1 coactivator recruitment biochemical assay; at 8 µM; stronger effect = higher value.
The target of assay [3] is Peroxisome proliferator-activated receptor gamma (Homo sapiens) + Nuclear receptor coactivator 3 (Homo sapiens) (UniProt P37231+Q9Y6Q9). Kind of assay: agonists promoting SRC-3 binding to PPARgamma – biochemical, confirmation (AID 1301).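 Note: 0% = vehicle wells and 100% = reference agonist.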 The settings on record: biochemical PPARgamma-SRC-3 coactivator recruitment, agonist mode; at 8 µM; stronger effect = higher value.
Chain of Peroxisome proliferator-activated receptor gamma (Homo sapiens) + Nuclear receptor coactivator 3 (Homo sapiens) (P37231 whole entry, looked up): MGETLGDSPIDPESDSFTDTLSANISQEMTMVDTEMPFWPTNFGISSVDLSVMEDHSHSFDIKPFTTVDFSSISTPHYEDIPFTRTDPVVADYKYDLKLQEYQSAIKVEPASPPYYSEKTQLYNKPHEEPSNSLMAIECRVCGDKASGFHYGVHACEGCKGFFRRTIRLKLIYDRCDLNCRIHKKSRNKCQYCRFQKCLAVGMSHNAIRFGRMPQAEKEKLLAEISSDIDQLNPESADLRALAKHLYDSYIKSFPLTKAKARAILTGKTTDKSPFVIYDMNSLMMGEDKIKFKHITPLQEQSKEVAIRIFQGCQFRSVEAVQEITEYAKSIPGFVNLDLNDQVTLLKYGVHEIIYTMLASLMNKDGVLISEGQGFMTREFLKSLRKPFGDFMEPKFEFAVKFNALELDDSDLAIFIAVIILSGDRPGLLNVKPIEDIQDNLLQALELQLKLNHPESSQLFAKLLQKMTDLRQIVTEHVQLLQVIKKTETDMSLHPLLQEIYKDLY
Chain of Peroxisome proliferator-activated receptor gamma (Homo sapiens) + Nuclear receptor coactivator 3 (Homo sapiens) (Q9Y6Q9 whole entry, looked up): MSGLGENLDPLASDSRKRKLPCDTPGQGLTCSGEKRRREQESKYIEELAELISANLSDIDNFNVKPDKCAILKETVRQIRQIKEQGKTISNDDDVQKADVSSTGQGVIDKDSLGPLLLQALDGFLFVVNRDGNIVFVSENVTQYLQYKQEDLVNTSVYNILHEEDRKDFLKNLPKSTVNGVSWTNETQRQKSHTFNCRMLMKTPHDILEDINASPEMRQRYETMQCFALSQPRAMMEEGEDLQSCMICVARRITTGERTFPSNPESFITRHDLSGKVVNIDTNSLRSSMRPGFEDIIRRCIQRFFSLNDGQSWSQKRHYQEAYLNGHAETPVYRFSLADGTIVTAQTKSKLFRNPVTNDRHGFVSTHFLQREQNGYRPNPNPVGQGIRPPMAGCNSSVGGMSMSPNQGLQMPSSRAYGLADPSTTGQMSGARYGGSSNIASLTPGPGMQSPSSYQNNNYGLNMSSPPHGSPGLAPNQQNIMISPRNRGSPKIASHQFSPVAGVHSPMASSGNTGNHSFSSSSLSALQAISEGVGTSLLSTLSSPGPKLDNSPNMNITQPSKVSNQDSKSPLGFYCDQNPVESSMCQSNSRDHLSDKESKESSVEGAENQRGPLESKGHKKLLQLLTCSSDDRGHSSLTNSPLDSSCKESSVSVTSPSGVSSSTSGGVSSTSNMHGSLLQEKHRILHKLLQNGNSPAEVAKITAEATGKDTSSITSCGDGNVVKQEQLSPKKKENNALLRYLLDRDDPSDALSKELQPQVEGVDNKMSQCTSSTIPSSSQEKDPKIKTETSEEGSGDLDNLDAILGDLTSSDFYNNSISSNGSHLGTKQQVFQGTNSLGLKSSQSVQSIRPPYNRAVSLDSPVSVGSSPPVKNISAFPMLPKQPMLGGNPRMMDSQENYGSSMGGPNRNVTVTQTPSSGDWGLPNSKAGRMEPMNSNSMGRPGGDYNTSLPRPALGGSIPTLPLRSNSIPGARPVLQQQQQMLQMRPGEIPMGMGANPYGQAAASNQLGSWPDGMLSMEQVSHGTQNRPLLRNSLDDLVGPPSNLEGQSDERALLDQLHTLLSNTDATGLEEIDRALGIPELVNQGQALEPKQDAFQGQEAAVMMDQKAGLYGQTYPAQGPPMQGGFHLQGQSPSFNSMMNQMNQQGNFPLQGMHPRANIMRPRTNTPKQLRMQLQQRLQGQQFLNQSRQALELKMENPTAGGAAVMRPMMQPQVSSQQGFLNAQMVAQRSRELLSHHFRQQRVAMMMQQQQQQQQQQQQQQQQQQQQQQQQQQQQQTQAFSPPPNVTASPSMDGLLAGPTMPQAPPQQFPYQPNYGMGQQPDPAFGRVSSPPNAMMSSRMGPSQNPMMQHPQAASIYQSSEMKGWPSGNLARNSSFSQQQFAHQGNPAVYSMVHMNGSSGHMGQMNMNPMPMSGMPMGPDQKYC
Assay [4] deals with Sphingosine 1-phosphate receptor 4 (Homo sapiens) (UniProt O95977). As to the kind of experiment: blockers of human S1P4 signalling – cell-based, confirmation (AID 1524; in the data active = inhibition above about 30%). The settings on record: S1P4-expressing cell line, antagonist mode, reporter read-out; at 4.98 µM; stronger effect = higher value.
Chain of Sphingosine 1-phosphate receptor 4 (Homo sapiens) (O95977 whole entry, looked up): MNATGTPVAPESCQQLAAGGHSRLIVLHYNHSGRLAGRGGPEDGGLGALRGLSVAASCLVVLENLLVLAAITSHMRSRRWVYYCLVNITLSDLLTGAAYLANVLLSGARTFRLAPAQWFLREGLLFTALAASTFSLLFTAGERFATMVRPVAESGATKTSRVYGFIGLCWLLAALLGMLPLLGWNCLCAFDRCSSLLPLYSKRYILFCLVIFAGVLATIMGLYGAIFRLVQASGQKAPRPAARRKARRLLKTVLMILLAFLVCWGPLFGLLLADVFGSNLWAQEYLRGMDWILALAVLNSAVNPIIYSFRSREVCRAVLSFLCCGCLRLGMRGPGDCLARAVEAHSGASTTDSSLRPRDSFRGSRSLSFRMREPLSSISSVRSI
The target of assay [5] is Sphingosine 1-phosphate receptor 1 (Homo sapiens) (UniProt P21453). As to the kind of experiment: blockade of human S1P1 receptor – cell-based, counter-screen for S1P4 antagonist project (AID 1564; in the data active = inhibition above about 40%;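 note: receptor stimulated with S1P near its EC80; 0% = agonist stimulated wells and 100% = vehicle only wells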). The following applies: cell-based S1P1 antagonist counterscreen, at 4.98 µM, stronger effect = higher value.
Chain of Sphingosine 1-phosphate receptor 1 (Homo sapiens) (P21453 whole entry, looked up): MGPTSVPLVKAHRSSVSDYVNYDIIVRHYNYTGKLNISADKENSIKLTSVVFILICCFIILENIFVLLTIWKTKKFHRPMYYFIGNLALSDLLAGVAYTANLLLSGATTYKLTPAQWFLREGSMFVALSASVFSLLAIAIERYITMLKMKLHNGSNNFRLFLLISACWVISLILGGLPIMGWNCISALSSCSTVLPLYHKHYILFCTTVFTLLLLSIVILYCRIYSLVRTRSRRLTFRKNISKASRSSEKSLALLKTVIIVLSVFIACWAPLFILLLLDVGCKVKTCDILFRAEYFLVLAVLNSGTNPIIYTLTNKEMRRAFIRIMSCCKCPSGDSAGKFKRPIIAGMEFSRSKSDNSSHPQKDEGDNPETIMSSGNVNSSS
Assay [6] has as its target Neuropeptide Y receptor type 2 (Homo sapiens) (UniProt P49146). As to the kind of experiment: human Y2 receptor positive modulation or activation – cell-based, confirmation (AID 1539; in the data active = activation above about 33%). The following applies: cell-based NPY-Y2 potentiator/agonist assay; at 3.6 µM; stronger effect = higher value.
The target of assay [7] is Neuropeptide Y receptor type 1 (Homo sapiens) (UniProt P25929). Kind of assay: human Y1 receptor positive modulation or activation – cell-based, fluorescence, counter-screen for NPY-Y2 potentiator project (AID 1651; in the data active = activation above about 45%;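 note: cells stimulated with submaximal NPY then isoproterenol with phosphodiesterase inhibitor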). The settings on record: Y1 HEK293-CNG cells, membrane potential fluorescence; at 3.6 µM; stronger effect = higher value.
Chain of Neuropeptide Y receptor type 1 (Homo sapiens) (P25929 whole entry, looked up): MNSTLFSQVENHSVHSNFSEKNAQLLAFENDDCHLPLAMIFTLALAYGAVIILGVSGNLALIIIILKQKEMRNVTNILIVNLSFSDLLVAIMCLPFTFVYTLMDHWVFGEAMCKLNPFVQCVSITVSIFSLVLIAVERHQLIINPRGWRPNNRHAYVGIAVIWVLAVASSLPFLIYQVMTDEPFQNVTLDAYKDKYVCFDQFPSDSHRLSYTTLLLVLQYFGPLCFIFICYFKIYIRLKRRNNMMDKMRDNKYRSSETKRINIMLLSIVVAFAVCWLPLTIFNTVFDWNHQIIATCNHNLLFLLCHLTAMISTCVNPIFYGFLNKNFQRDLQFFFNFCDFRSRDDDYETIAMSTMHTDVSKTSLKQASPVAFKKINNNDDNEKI
Assay [8] has the same target. Kind of assay: human Y1 receptor agonism, CNGC membrane potential – cell-based, fluorescence, selectivity assay for NPY-Y2 potentiator project (AID 1702;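 active = activation above the mean of DMSO-only control wells plus 3 SD, cut at about 18% in these data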;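 note: cells stimulated with 1 µM isoproterenol plus the PDE inhibitor Ro 20-1724; 0% = isoproterenol with DMSO and no NPY and 100% = 40 nM NPY; Y1 agonists lower the membrane potential dye signal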). The settings on record: HEK293 Y1-CNGC, at 3.6 µM, stronger effect = higher value.
The nature of assay [9]: blockers of isoproterenol-driven CNG channel signal – cell-based, HEK293-CNG parental, membrane potential fluorescence, counter-screen for NPY-Y2 potentiator project (AID 1703;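 active = inhibition above the control-well mean plus 3 SD of those wells, cut at about 22% in these data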;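 note: 0% = DMSO with isoproterenol and 100% = DMSO without isoproterenol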). The following applies: isoproterenol cAMP, at 3.6 µM, stronger effect = higher value. In general terms: The purpose of a counterscreen is to sort out artefacts and off-target activity.
In assay [10] the target is Neuropeptide Y receptor type 2 (Homo sapiens) (UniProt P49146). Kind of assay: agonism at human Y2 receptor without NPY – cell-based, fluorescence, counter-screen for NPY-Y2 potentiator project (AID 1710;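 active = activation above the mean of solvent-only control wells plus 3 SD, cut at about 10% in these data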;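 note: cells stimulated by isoproterenol with no NPY added so direct agonism is tested; 0% = DMSO with isoproterenol alone and 100% = NPY at EC100 plus isoproterenol; agonism lowers probe fluorescence through less cAMP and CNG channel opening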). The following applies: HEK293 Y2/CNGC cells, membrane potential fluorescence, agonist mode; at 3.6 µM; stronger effect = higher value.
Chain of Neuropeptide Y receptor type 2 (Homo sapiens) (P49146 whole entry, looked up): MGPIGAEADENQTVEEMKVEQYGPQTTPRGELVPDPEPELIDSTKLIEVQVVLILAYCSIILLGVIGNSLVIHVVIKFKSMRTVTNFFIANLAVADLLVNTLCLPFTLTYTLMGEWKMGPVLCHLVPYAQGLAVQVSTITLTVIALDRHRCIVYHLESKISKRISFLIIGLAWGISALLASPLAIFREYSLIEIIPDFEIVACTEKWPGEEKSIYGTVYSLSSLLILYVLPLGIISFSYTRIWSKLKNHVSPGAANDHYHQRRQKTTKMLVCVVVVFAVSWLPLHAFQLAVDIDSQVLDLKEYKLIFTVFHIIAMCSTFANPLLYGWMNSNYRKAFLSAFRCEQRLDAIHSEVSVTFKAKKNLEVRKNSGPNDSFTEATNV
Assay [11] is described as follows: reduced OD of T4-infected AddAB+ E. coli – absorbance, E. coli V3065, T4 phage, triplicate, AddAB inhibitor project, confirmation (AID 488942;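 active = mean inhibition above a set limit taken from the earlier primary screen, cut at about 13% in these data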;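 note: higher means less bacterial growth since AddAB block lets phage replicate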). The settings on record: E. coli V3065 expressing H. pylori AddAB, at 11.9 µM, stronger effect = higher value, T4 phage with gene 2 nonsense mutations.
Assay [12] in a line: reduced OD of phage-infected RecBCD+ V66 E. coli – absorbance, mutant T4 phage, counter-screen for AddAB inhibitor project (AID 488955;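 active = mean inhibition above the mean of solvent-only control wells plus 3 SD, cut at about 4% in these data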;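 note: optical density read after an 18 h incubation at 37 °C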). The following applies: OD growth, at 11.9 µM, stronger effect = higher value.
The nature of assay [13]: bacterial growth inhibitors – absorbance, counter-screen for AddAB inhibitor project, confirmation (AID 488956; in the data active = inhibition above about 25%). The settings on record: bacterial viability, absorbance (AddAB counterscreen); at 11.9 µM; stronger effect = higher value.
The target of assay [14] is Nuclear receptor coactivator 3 (Homo sapiens) (UniProt Q9Y6Q9). As to the kind of experiment: NCOA3 GAL4-fusion reporter inhibition – cell-based, luminescence, quadruplicate, confirmation (AID 588792;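 active = mean inhibition over 43.08%, the solvent-only control mean plus 3 SD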;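 note: 0% = DMSO treated cells and 100% = gossypol at 36 µM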). The settings on record: HEK293 GAL4-SRC3 luciferase reporter, at 3.6 µM, stronger effect = higher value. A general note: Reporter assays use an easily measured gene product as a stand-in for the process of interest.
Chain of Nuclear receptor coactivator 3 (Homo sapiens) (Q9Y6Q9 whole entry, looked up, the tested form may be a part): as the sequence (Q9Y6Q9 whole entry, looked up) above

The test system of assay [15] is transactivating tegument protein VP16 (Human herpesvirus 1), Gal4-VP16 luciferase reporter. Kind of assay: repression of VP16-driven luciferase reporter – cell-based, luminescence, high throughput, counter-screen for SRC3 inhibitor project (AID 588794; in the data active = inhibition above about 30%). The following applies: mammalian cells, at 3.6 µM, stronger effect = higher value.
For assay [16], the target named is Nuclear receptor coactivator 1 (Homo sapiens) (UniProt Q15788). Kind of assay: NCOA1 GAL4-fusion reporter inhibition – cell-based, luminescence, quadruplicate, confirmation (AID 588820;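 active = mean inhibition above 46.68%, the untreated control wells mean plus 3 SD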;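 note: 0% = DMSO wells and 100% = gossypol 36 µM treated wells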). The following applies: HEK293 GAL4-SRC1 luciferase reporter, at 3.6 µM, stronger effect = higher value.
Assay [17] in a line: repression of VP16-driven luciferase reporter – cell-based, luminescence, high throughput, counter-screen for SRC1 inhibitor project (AID 588824; in the data active = inhibition above about 25%). The following applies: cell-based VP16 transactivation luciferase luminescence; at 3.6 µM; stronger effect = higher value.
Assay [18] addresses Photoreceptor-specific nuclear receptor (Homo sapiens) (UniProt Q9Y5X4). As to the kind of experiment: retest of NR2E3-NCOR disrupting agonists – cell-based, luminescence, CHO-S two-hybrid, confirmation (AID 624378;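 active = average inhibition above a cutoff equal to the mean inhibition of all tested compounds plus one SD, cut at about 70% in these data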;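 note: 0% = DMSO in NR2E3 cells and 100% = DMSO in cells lacking NR2E3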). The following applies: CHO-S mammalian two-hybrid NR2E3-NCOR, luciferase luminescence; at 3.98 µM; stronger effect = higher value.
A short description of assay [19]: nonselective effects on VP16 transactivation – cell-based, luminescence, CHO-S, high throughput, counter-screen for NR2E3 agonist project, confirmation (AID 624379;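 active = mean inhibition above a cutoff equal to the average over all tested compounds plus one standard deviation, cut at about 70% in these data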;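 note: 0% = DMSO with VP16-transfected cells and 100% = DMSO with cells lacking VP16; higher means less reporter light so more repression of VP16 activity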). The settings on record: CHO-S GAL4-VP16 luciferase reporter, at 3.98 µM, stronger effect = higher value.
Assay [20] in a line: StAR promoter reporter inhibitors, counter-screen for LRH-1 inverse agonist project, cell-based, luminescence, high throughput (AID 651611; in the data active = inhibition above about 28%). The settings on record: StAR promoter luciferase reporter counterscreen, at 3.6 µM, stronger effect = higher value.
Assay [21] concerns the target Nuclear receptor subfamily 5 group A member 2 (Homo sapiens) (UniProt O00482). As to the kind of experiment: NR5A2 activity suppression in reporter cells – cell-based, luminescence, confirmation (AID 651613; in the data active = inhibition above about 42%;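 note: HEK293T cells co-transfected with LRH-1 and StAR promoter luciferase reporter; 0% = vehicle wells and 100% = parental cells lacking receptor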). The following applies: cell-based LRH-1 luciferase reporter, inverse agonism; at 3.6 µM; stronger effect = higher value.
For assay [22], the target named is Steroidogenic factor 1 (Homo sapiens) (UniProt Q13285). Kind of assay: inverse agonism at SF1 nuclear receptor – cell-based, luminescence, high throughput, counter-screen for LRH-1 inverse agonist project (AID 651614; in the data active = inhibition above about 44%;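 note: cells cotransfected with StAR promoter reporter and SF1 expression vector; 0% = vehicle on cells with receptor and 100% = vehicle on cells lacking receptor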). The settings on record: cell-based SF1 luciferase reporter, at 3.6 µM, stronger effect = higher value.
Chain of Steroidogenic factor 1 (Homo sapiens) (Q13285 whole entry, looked up, the tested form may be a part): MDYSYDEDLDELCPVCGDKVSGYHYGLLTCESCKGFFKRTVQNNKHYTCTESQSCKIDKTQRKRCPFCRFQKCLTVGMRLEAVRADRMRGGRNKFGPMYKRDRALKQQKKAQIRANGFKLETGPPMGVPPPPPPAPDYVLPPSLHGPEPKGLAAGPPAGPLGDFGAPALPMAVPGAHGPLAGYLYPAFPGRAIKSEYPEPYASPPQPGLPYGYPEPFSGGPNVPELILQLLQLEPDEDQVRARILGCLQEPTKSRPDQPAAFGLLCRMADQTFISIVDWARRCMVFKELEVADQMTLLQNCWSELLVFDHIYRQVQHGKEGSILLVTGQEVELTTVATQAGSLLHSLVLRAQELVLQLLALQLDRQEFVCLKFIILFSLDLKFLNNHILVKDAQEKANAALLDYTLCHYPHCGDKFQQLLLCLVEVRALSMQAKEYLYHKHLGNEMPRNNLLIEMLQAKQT
Assay [23] is described as follows: compounds suppressing VP16-driven luciferase signal – cell-based, luminescence, high throughput, counter-screen for LRH-1 inverse agonist project (AID 651615; in the data active = inhibition above about 33%). The following applies: Gal4-VP16 luciferase reporter cells, at 3.6 µM, stronger effect = higher value.
The nature of assay [24]: reduced OD of V66 E. coli with T4 gene 2 phage – absorbance, RecBCD inhibitor project, confirmation (AID 651982;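 active = mean inhibition over triplicates exceeding the hit threshold derived in the original primary screen, cut at about 11% in these data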). The following applies: E. coli V66 + T4 2- phage, growth OD; at 11.9 µM; stronger effect = higher value.
Assay [25] in a line: bacterial growth inhibition – absorbance, high throughput, counter-screen for RecBCD inhibitor project (AID 651983; in the data active = inhibition above about 20%;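 note: E. coli strain V66 grown with compound alone and no phage infection; 0% = bacteria with DMSO vehicle only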). The settings on record: E. coli viability, absorbance (OD) growth; at 11.9 µM; stronger effect = higher value.
Assay [26] is described as follows: reduced optical density, T4-challenged addAB+ bacteria – absorbance, E. coli V3065, T4 phage, counter-screen for RecBCD inhibitor project, confirmation (AID 651984;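 active = mean inhibition above the solvent-only control wells' mean plus 3 SD, cut at about 22% in these data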;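 note: higher means less bacterial growth from phage killing when AddAB is blocked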). The following applies: E. coli expressing H. pylori AddAB + T4 phage, OD growth; at 11.9 µM; stronger effect = higher value; gene 2 mutant T4, recBCD-deleted host.
Assay [27] can be described thus: VP16-driven transactivation reporter suppression – cell-based, luminescence, HEK293, counter-screen for COUP-TFII antagonist project (AID 687007; in the data active = inhibition above about 13%). The settings on record: HEK293 Gal4-VP16 luciferase reporter, at 8.5 µM, stronger effect = higher value.
The target in assay [28] is COUP transcription factor 2 (Homo sapiens) (UniProt P24468). Kind of assay: retest of COUP-TFII reporter suppressors – cell-based, luciferase reporter, HEK293, triplicate, confirmation (AID 687008;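 active = mean inhibition over three repeats above a set limit taken from the earlier primary screen, cut at about 38% in these data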;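 note: 100% = cells given the luciferase reporter alone without the COUP-TF2 vector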). The settings on record: HEK293 NGFI-A luciferase reporter, luminescence; at 8.5 µM; stronger effect = higher value.

Values without a mark were called inactive. This is one part of the list. Active and inactive are the calls of the source. Cut-off read from the data, not from the text of the source, unless noted: active = activation above about 24%; inactive = the rest.

Chain of Peroxisome proliferator-activated receptor gamma (Homo sapiens) (P37231 whole entry, looked up): as the sequence (P37231 whole entry, looked up) above
Chain of Photoreceptor-specific nuclear receptor (Homo sapiens) (Q9Y5X4 whole entry, looked up): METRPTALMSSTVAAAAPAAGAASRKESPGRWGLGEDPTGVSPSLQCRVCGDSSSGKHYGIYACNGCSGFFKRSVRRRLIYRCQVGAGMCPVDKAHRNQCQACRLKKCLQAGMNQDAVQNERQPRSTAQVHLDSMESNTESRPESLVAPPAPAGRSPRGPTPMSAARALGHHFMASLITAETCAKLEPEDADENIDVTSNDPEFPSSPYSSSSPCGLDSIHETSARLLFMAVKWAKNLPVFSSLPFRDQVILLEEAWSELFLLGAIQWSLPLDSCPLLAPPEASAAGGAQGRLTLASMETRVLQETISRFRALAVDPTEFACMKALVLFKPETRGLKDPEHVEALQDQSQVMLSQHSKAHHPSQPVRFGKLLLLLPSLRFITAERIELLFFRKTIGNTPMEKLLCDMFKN

Regarding `Cn1c(=O)cc(SCC(=O)N2CCCC2)c2cc(Cl)ccc21`, the values for the activation in assay [1], in assay [2] and in assay [3] were 60.1% (active), 41.1% (active) and 42% (active), respectively.
For the molecule `CC(C)c1ccc(N2CCN(C(=O)c3ccccc3NC(=O)/C=C(\C(=O)O)c3ccccc3)CC2)cc1`, the inhibition (commonly the drop in the measured response relative to a control, in per cent) in [4] was 102% (active); in assay [5], 62.4% (active).
In the case of `COC(=O)c1[nH]c2ccc(Br)cc2c1NC(=O)Oc1ccccc1`, the activation in assay [1] was 7.14%; in assay [2], 3.71%; in assay [3], 4.54%.
For `CCn1c(=O)cc(SCC(=O)NCc2ccc3c(c2)OCO3)c2ccccc21`, in that order: 22.7% (active), 15.8% and 18.1%.
Regarding `CNc1ccc(SC#N)cc1`, the inhibition in assay [4] is 8.17%; in [5] it was -1.31%.
Turning to `NC(=O)CSc1oc(-c2cccs2)nc1S(=O)(=O)c1ccccc1`, the figures for the activation in [1], in assay [2] and in assay [3] were 40.9% (active), 34.8% (active) and 26.5% (active), respectively.
In the case of `Cc1cc(C)c2cc(CN(Cc3cccs3)Cc3nnnn3CC3CCCO3)c(=O)[nH]c2c1` (centres undefined), the activation was 9.95% in assay [1], 11.9% in assay [2] and 15% in assay [3].
For `O=C(CC(O)(C(F)(F)F)C(F)(F)F)Nc1ccc(Cl)c(Cl)c1`, the inhibition in [4] is 37.4% (active); in [5] it was 8.72%; in assay [9], -7.55%; in [11], 16.9% (active); in assay [12] it was 21.6% (active); in assay [13], 16.9%. Further, the inhibition in assay [14] was 58.7% (active); in assay [15] it was 65.2% (active); in assay [16], 46.4%; in assay [17] it was 74.2% (active); in assay [18], 99.8% (active); in [19] it was 89.7% (active). The inhibition in assay [20] was 74.3% (active); in assay [21] it was 102% (active); in assay [22], 90.4% (active); in assay [23], 88.5% (active); in [24], 16.8% (active); in assay [25], 20.4% (active). In addition, the inhibition in [26] was 22.1% (active); in [27], 20.4% (active); in assay [28] it was 62.1% (active). Besides, the activation in [6] is 17%; in assay [7], -22.8%; in [8], -13.7%; in assay [10] it was 11.5% (active).
Consider `Cc1cc(C)nc(S/C=C/C(=O)c2ccccc2)n1`, for which the inhibition is 97.1% (active) in assay [4] and 19.6% in assay [5].
On to `CNC(=S)N1N=C(c2ccccc2)CC1c1ccc(Br)cc1` (centres undefined), for which the activation is 24.2% (active) in assay [1], 23.1% (active) in assay [2] and 17.2% in assay [3].
As to `CCOC(=O)/C=C/C(=O)OCC(=O)NC(c1ccccc1)c1ccccc1`, the values for the inhibition in assay [4] and in [5] were 63% (active) and 23.2%, respectively.
Regarding `Cc1ccccc1-c1n[nH]c(=S)n1/N=C/c1ccc(-c2ccccc2Br)o1`, the activation in assay [1] was 33.5% (active); in [2], 28.2% (active); in assay [3], 22.5%.
